# PfHsp40 yeast: compounds rescuing yeast from Plasmodium falciparum HSP40 toxicity; S. cerevisiae expressing PfHsp40, growth rescue, ATP luminescence; hit rate 0.68% among 340,000; growth rescue, % at 12.5 µM; in the data active means growth rescue above about 28%, passing the limit was not always enough;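 further: yeast W303a lacking pdr1 and pdr3 grown in galactose medium; growth measured after three days at 30 °C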
# PrP UTR inh: inhibition of PrP 5' UTR reporter expression | cell-based PrP 5' UTR mRNA reporter, plate reader | inhibition, % (no concentration beside the values) | hit rate 0.35% among 340,000 | AID 488862; in the data active means inhibition above about 52%; further: 0 = median of the neutral control wells
# BJeLR viability: BJeLR cell viability loss; inhibition, % (concentration not given with the values); hit rate 0.17% among 300,000; BJeLR (HRASV12) viability, CellTiter-Glo ATP luminescence, 48 h; in the data active means inhibition above about 50%
# PrPC TRFRET: reduces human prion protein on the cell surface; inhibition, % at 13.8 µM; P04156; cell surface PrPC, TR-FRET read-out; hit rate 0.43% among 370,000; in the data active means inhibition above about 24%; further: 0% = median of the test wells and 100% = reference compound wells
# CCHFV vOTU inh: CCHFV vOTU protease inhibition; inhibition, % at 11.5 µM; Pep-AMC fluorescence; hit rate 0.55% among 370,000; AID 651958; in the data active means inhibition above about 30%; further: 0% = vehicle wells with enzyme and 100% = no enzyme wells
# Yp Topo-I inh: inhibitors of Yersinia pestis topoisomerase I; Y. pestis Topo-I cleavage product accumulation, plate reader; activity, % at 10 µM; hit rate 0.064% among 360,000; in the data active means activity above about 50%, passing the limit was not always enough
# PrPC confirm: confirmation of inhibitors of cell surface human prion protein; shares compounds with PrPC TRFRET; hit rate 65% among 1,500; inhibition, % at 13.8 µM; cell surface PrPC level, TR-FRET; in the data active means inhibition above about 25%
# LD9 cytotox: counter-screen for PrPc inhibitors: cytotoxicity in LD9 cells | AID 743201 | luminescence viability | shares compounds with PrPC TRFRET | inhibition, % at 13.8 µM | hit rate 29% among 1,500; in the data active means inhibition above about 9.5%
# Active calls of the source: *; ? = inconclusive; nt = no result given. In the library only some 2% were active in any assay of this set; here they are far more common.
SMILES,PfHsp40 yeast,PrP UTR inh,BJeLR viability,PrPC TRFRET,CCHFV vOTU inh,Yp Topo-I inh,PrPC confirm,LD9 cytotox
Cc1cc(O)cc(=O)n1-c1cccc(C(F)(F)F)c1,nt,nt,nt,-7,1,nt,nt,nt
Cc1cccc(-n2ncc3c(NCc4cccs4)ncnc32)c1,0,-104,-2,27*,13,5,9,-2
Cc1ccccc1N=Nc1c(N)[nH]n(-c2ccccc2)c1=O,nt,nt,nt,-6,6,nt,nt,nt
Cc1ccccc1OCC(=O)NC(=S)Nc1ccc2c3c(cccc13)CC2,0,-8,8,-3,12,2,nt,nt
Cc1cc(/C=C2\SC(=S)N(C)C2=O)c(C)n1-c1ccccc1O,1,13,0,-3,22,-5,nt,nt
COc1cc(CN2CCN(Cc3cccc(OC)c3OC)CC2)cc(OC)c1,0,-13,-5,28*,-8,-6,-4,0
O=C(NC(Nc1nc2ccc([N+](=O)[O-])cc2s1)(C(F)(F)F)C(F)(F)F)c1cccnc1,-1,5,34,42*,18,-11,52*,59*
O=C(NCCc1c[nH]c2ccccc12)OCc1cn(-c2ccc(F)cc2F)nn1,nt,nt,nt,12,-2,nt,nt,nt
COc1ccc(C(C)=O)cc1CSc1nnc(-c2ccc(Cl)cc2)n1-c1ccccc1,0,-16,-3,56*,3,3,24,-3
CCCC1S/C(=N/N=C/c2ccco2)NC1=O (stereo not given),1,-11,-4,-3,-5,-3,nt,nt
COC(=O)[C@]12C[C@H](CC(=O)N3CCCCC3)C(=O)N(CCC3=CCCCC3)C1=C[C@H](C(C)C)O[C@@H]2C1CC1,nt,nt,nt,29*,16,nt,32*,-2
CCCCCn1c(N2CCC(Cc3ccccc3)CC2)nc2c1c(=O)[nH]c(=O)n2C,3,-5,1,nt,nt,44,nt,nt
CCOC(=O)C(C)Sc1nc(-c2ccco2)cc(C(F)(F)F)c1C#N (stereo not given),1,0,3,33*,-38,-4,49*,-1
Cc1[nH]n(-c2ccc(Br)cc2)c(=O)c1/C=N/NC(=O)c1ccccc1,-2,13,31,10,14,5,nt,nt
Cc1cccc(C)c1-n1c(SCC(=O)N2CC(=O)Nc3ccccc32)nc2ccccc2c1=O,2,-15,2,27*,-5,22,18,1
Cc1[nH]c2ccccc2c1C(=O)CN1CCN(C/C=C/c2ccccc2)CC1,0,-7,5,-3,20,-5,nt,nt
COc1ccc(S(=O)(=O)N2CCCCC2c2cc(C(=O)Nc3ccc4c(c3)OCO4)no2)cc1 (stereo not given),nt,nt,nt,28*,-1,0,18,-3
CNC(=O)c1nnsc1S(=O)(=O)c1ccc(Cl)cc1,209*,-2,13,25*,1,7,-4,80*
COc1ccc2ccccc2c1/C=N/NC(=O)c1cccc([N+](=O)[O-])c1,0,-23,2,26*,8,3,-1,-9
O=C(COc1cccc2c1CCN(Cc1ccccc1)C2=O)N1CCCCC1,2,-8,-4,29*,-7,13,18,-3
CCCN(C(=O)C(=O)Nc1ccc2nc3n(c(=O)c2c1)CCCCC3)c1ccc(OCC)cc1,2,-21,-7,31*,10,23,12,-2
COC(=O)c1[nH]c2cccc(OC)c2c1NC(=O)CCN1CCSCC1,0,-11,12,-4,-7,-11,nt,nt
Cn1c(SCC(=O)N2CCc3ccccc3C2)nnc1-c1ccncc1,0,-10,11,41*,6,-2,-5,-8
COc1cc(OC)cc(-c2cc3ccccc3c(=O)o2)c1,1,-45,nt,-4,5,5,nt,nt
Fc1ccc(-n2nnnc2-c2cnc(-c3cccs3)nc2C(F)(F)F)cc1,-2,-7,6,53*,14,-4,48*,40*
SMILES,PfHsp40 yeast,PrP UTR inh,BJeLR viability,PrPC TRFRET,CCHFV vOTU inh,Yp Topo-I inh,PrPC confirm,LD9 cytotox
O=C(Cn1ncc2c3ccccc3n(Cc3ccc(F)cc3)c2c1=O)N1CCC2(CC1)OCCO2,?,-4,-3,nt,nt,33,nt,nt
COC(=O)[C@]12C[C@H](CC(=O)N3CCSCC3)C(=O)N(CCC3=CCCCC3)C1=C[C@H](C1CCCC1)O[C@@H]2C,nt,nt,nt,-2,11,nt,nt,nt
CC(C)(C)n1c(O)c(C=Nc2ccc3c(c2)CCC3)c(=O)[nH]c1=O,-1,-5,10,29*,7,2,3,-4
O=c1[nH]c(=O)n(C2OC(CO)C(O)C(O)C2O)cc1F (stereo not given),nt,nt,nt,3,-3,nt,nt,nt
Cc1ccc(Cc2c(-c3ccc(C#N)cc3)nc3ccc(Br)cn23)cc1,nt,nt,nt,42*,5,4,47*,2
O=c1[nH]c2cc3c(cc2cc1CN(CC1CCCO1)S(=O)(=O)c1ccccc1)OCCO3 (stereo not given),0,-12,7,55*,-14,12,14,-2
Fc1cccc(Cc2c(-c3ccco3)nc3ccc(Br)cn23)c1,nt,nt,nt,51*,1,nt,70*,0
O=S(=O)(Nc1ccc(F)cc1)N1CCCCCC1,0,-5,3,-7,3,8,nt,nt
Cc1cccc(CS(=O)(=O)c2ncc(Cl)c(C(=O)NCc3ccccc3)n2)c1,1,-1,21,26*,0,11,5,46*
CC(=O)Nc1ccc(NC(=O)C(C)OC(=O)c2ccccc2NS(=O)(=O)c2cccs2)cc1 (stereo not given),1,8,6,-8,-8,-7,nt,nt
CN(Cc1ccccc1)C(=O)c1cccc(NC(=O)Cc2cccc(NC(=O)C3CCN(C(=O)CCc4ccccc4)CC3)c2)c1,nt,nt,nt,2,-1,nt,nt,nt

# Compound activity deposited in PubChem by several laboratories.
